Kir21 inh – Kir2.1 (mouse) channel inhibition; P35561; HEK293-Kir2.1, FluxOR thallium flux fluorescence; active compounds read low; B-score at 10 µM; hit rate 0.85% among 310,000;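 active = fluorescence ratio B-score at or below minus 3 SD of library scores, with starting-brightness B-score within 2 SD, cut at about -4.2 in these data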;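 also: channel flux triggered by added potassium and thallium sulfate stimulus; B-score of peak minus minimum fluorescence over baseline after thallium stimulus; more negative B-score means stronger Kir2.1 block with less thallium influx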
KCNK3 inh – human KCNK3 channel inhibition, primary screen; O14649; AID 602410; B-score at 10 µM; CHO-KCNK3 thallium flux, FluxOR fluorescence; active compounds read low; hit rate 0.84% among 340,000;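 active = B-score under library mean minus 4 SD, starting fluorescence ratio at most library mean plus 5 SD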;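 also: more negative B-score means stronger inhibition of thallium flux through KCNK3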
KCNK9 inh-1 – inhibitors of human KCNK9 two-pore domain potassium channel; B-score at 10 µM; hit rate 1.2% among 310,000; HEK293 KCNK9, FluxOR thallium flux fluorescence; active compounds read low;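 active = ratio B-score over 3 SD below the library mean, with starting fluorescence within 5 SD of its mean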;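 also: negative B-score means less thallium flux so channel inhibition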
TMEM16A act – activators or potentiators of mouse TMEM16A chloride channel. Q8BHY3. HEK293 TMEM16A/YFP-H148Q/I152L, iodide quench fluorescence; active compounds read low. B-score at 10 µM. hit rate 0.3% among 340,000;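 active = fluorescence-ratio B-score plate-corrected deviation score at least 3 library SD below zero, with starting fluorescence score within 5 deviations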;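 also: channel opened by trigger with iodide after compound preincubation; score built on the fluorescence ratio of max minus min over baseline; more negative score means more quench and so TMEM16A activation or potentiation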
TMEM16A inh – blocks the mouse calcium-activated chloride channel TMEM16A; AID 588511; HEK293 TMEM16A/YFP iodide influx fluorescence, ionomycin; normalized B-score (activity score, 25-100; higher = stronger inhibition) at 10 µM; hit rate 1.2% among 310,000; Q8BHY3;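 active = ratio plate-corrected score three or more library SD toward inhibition, starting fluorescence score within five deviations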;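 also: score derived from kinetic fluorescence span divided by baseline fluorescence per well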
hERG inh – counter-screen for Kir2.1 inhibitors: effect on human hERG | inhibition, % at 10 µM | hERG-expressing cells, thallium flux | hit rate 20% among 320 | AID 2236 | shares compounds with Kir21 inh;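 also: host cells are CHO cells stably expressing hERG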
Target sequence (Q12809 whole entry, looked up): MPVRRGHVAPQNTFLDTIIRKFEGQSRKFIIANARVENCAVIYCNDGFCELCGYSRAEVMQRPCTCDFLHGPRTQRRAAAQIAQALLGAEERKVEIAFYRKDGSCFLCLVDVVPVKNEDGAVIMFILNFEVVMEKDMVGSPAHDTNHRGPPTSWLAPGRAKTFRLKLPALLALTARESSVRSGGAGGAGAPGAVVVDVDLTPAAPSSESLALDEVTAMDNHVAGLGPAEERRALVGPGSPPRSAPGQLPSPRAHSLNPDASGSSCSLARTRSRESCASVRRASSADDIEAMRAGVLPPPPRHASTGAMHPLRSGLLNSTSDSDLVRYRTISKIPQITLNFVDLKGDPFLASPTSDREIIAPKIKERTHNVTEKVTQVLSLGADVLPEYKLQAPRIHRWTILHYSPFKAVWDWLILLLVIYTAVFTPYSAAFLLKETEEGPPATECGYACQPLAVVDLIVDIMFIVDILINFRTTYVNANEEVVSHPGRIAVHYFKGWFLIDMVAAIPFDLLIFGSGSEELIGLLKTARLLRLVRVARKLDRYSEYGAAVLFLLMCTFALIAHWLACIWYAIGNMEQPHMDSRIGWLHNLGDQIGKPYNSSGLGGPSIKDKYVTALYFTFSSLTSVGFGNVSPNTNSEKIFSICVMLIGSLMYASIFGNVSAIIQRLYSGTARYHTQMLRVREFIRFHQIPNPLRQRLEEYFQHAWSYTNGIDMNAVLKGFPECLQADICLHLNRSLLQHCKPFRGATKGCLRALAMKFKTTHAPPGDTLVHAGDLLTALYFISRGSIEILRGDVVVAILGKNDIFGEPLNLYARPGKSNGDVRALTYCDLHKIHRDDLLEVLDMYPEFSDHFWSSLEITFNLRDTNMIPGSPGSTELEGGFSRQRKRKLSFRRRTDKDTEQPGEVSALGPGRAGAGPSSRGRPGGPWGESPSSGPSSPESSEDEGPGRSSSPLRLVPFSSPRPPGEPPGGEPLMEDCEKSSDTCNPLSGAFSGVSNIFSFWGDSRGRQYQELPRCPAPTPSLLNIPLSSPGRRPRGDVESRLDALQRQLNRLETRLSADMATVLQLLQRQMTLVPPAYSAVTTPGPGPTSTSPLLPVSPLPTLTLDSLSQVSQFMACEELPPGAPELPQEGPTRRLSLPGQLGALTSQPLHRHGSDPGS
KCNK9 inh-2 – tests whether Kir2.1 inhibitors also affect human KCNK9. KCNK9-expressing cells, ion flux inhibition. inhibition, % at 10 µM. hit rate 5% among 320. AID 2329. shares compounds with Kir21 inh
Kir2-1 patch inh – blocks mouse Kir2.1 current in automated electrophysiology; shares compounds with Kir21 inh; Kir2.1 cells, automated patch-clamp current inhibition; inhibition, % at 25 µM; hit rate 71% among 320; AID 463252
* marks the source's active call; other numbers are inactive results; i = inactive; · = no result given. Sampled rows, rich in hits. Any-hit rate of the full collection: about 3.5%. Unless noted, no rule for the calls is given here.

SMILES | Kir21 inh | KCNK3 inh | KCNK9 inh-1 | TMEM16A act | TMEM16A inh | hERG inh | KCNK9 inh-2 | Kir2-1 patch inh
Cc1sc(NC(=O)c2ccccc2)c(C(=O)NC(C)C)c1C | -1.22 | i | i | i | i | · | · | ·
Cc1ccc(/C(=N/Nc2nc3ccccc3s2)C2=C(O)c3ccccc3C2=O)cc1 | 4.41 | i | i | i | i | i | i | i
C#CC(CO)N(CCN(Cc1ccccc1)C(C#C)CO)Cc1ccccc1 (configuration not stated) | -11.2* | i | i | i | i | i | i | 3.9%*
N#Cc1c(NC(=O)C2CC=CCC2C(=O)O)sc2c1CCCCCC2 (configuration not stated) | 0.21 | i | i | i | i | · | · | ·
CCc1cc2c(CN3CCN(Cc4ccccc4)CC3)cc(=O)oc2cc1O | -5.97* | i | i | i | i | i | i | i
CC(NCCC(Cc1ccccc1)c1ccco1)c1ccccc1 (configuration not stated) | -13.9* | i | i | i | i | i | i | i
COc1cc(OC)c(OC)cc1CNc1cc(C)ccc1OC | -5.83* | i | i | i | i | i | i | 28.7%*
CCOc1ccc2c(C)cc(=O)oc2c1OCC | 1.11 | i | i | i | i | · | · | ·
CCn1c(COc2ccccc2)nnc1SCc1ccc(C#N)cc1 | -6.47* | i | i | i | i | i | i | 25.0%*
CCOC(=O)c1sc(NC(=O)c2cccnc2)c(C#N)c1C | -1.57 | i | i | i | i | · | · | ·
CC(OC(=O)c1cccc(-n2cnnn2)c1)C(=O)Nc1cccc(Cl)c1 (configuration not stated) | 4.44 | i | i | i | i | i | i | i
Cc1[nH]n(-c2ccccc2)c(=O)c1C(C[N+](=O)[O-])c1ccc(F)cc1 (configuration not stated) | 0.67 | i | i | i | i | · | · | ·
C=CCc1ccccc1OCCNCc1ccccc1 | -8.86* | i | i | i | i | i | i | 75.3%*
CSc1ccc(S(=O)(=O)NC(C)c2ccccc2)cc1 (configuration not stated) | -7.26* | i | i | i | i | i | i | 63.1%*
C/C=C/c1ccc(OCCCCN(C)Cc2ccccc2)c(OC)c1 | -9.87* | i | i | i | i | 62.0%* | i | 45.7%*
COc1ccc(Br)cc1S(=O)(=O)N1CC(C)OC(C)C1 (configuration not stated) | -6.23* | i | i | i | i | i | i | 26.5%*
COc1cc(NC(=O)c2cc3ccccc3cc2O)c(OC)cc1Cl | 0.36 | i | i | i | i | · | · | ·
Cc1cc(OCC(=O)C(C)(C)C)c2c(-c3ccccc3)cc(=O)oc2c1 | -0.2 | i | i | i | i | · | · | ·
COc1ccc(S(=O)(=O)N2CCc3ccccc32)cc1OC | -6.19* | i | i | i | i | i | i | 24.1%*
CC(C)CCN(Cc1ccco1)S(=O)(=O)c1csc(C(N)=O)c1 | -8.19* | i | i | i | i | i | i | 21.6%*
O=[N+]([O-])c1cc(C(F)(F)F)ccc1Sc1nccn1Cc1ccccc1 | -8.54* | i | i | i | i | i | i | 7.0%*
O=C(NCc1ccccc1)C1CC(=O)N(C2CCCCC2)C1 (configuration not stated) | -0.18 | i | i | i | i | · | · | ·
OCCOCCN1CCN(C2=Nc3ccccc3Sc3ccccc32)CC1 | -0.6 | i | i | i | i | · | · | ·
COc1ccc(C(=O)CN2Cc3ccccc3C2=N)cc1 | -10.7* | i | i | i | i | 65.0%* | i | i
COc1ccc(CCC(C)NCc2cccc(Br)c2)cc1 (configuration not stated) | -11.3* | i | i | i | i | i | i | 53.5%*
SMILES | Kir21 inh | KCNK3 inh | KCNK9 inh-1 | TMEM16A act | TMEM16A inh | hERG inh | KCNK9 inh-2 | Kir2-1 patch inh
Cc1cc(Nc2ccccc2)nn1C(=O)c1ccc(Br)cc1 | 2.3 | i | i | i | i | · | · | ·
O=S(=O)(Nc1ccccc1N1CCOCC1)c1ccc(F)c(Cl)c1 | -12.3* | i | i | i | i | i | i | 2.6%*
COc1ccc(CCNC2CCc3ccccc3C2)cc1 (configuration not stated) | -8.58* | i | i | i | i | i | i | 36.7%*
Nc1nnn(CC(=O)N/N=C/c2ccc(Cl)cc2Cl)n1 | -1.18 | i | i | i | i | · | · | ·
COc1ccccc1C(c1nnnn1Cc1ccccc1)N1CCN(c2nc3ccccc3s2)CC1 (configuration not stated) | 0.09 | i | i | i | i | · | · | ·
c1ccc(Sc2ncnc3ccccc23)cc1 | 0.02 | i | i | i | i | · | · | ·
Cc1cccc(C2NC(c3cccc(C)c3)C(C)C(=O)C2C)c1 (configuration not stated) | -0.61 | i | i | i | i | · | · | ·
C=CCNCCCCOc1c(Cl)cc(C)cc1Br | -9.35* | i | i | i | i | i | i | 47.9%*
CCOc1ccc(CN2CCC(Cc3ccccc3)CC2)cc1 | -5.79* | i | i | i | i | 68.0%* | i | 49.3%*
CC(C)(C)CC(C)(C)NC(=O)CSCC(=O)Nc1ccc2ccccc2c1 | -0.49 | i | i | i | i | · | · | ·
O=C(OCC(O)C(O)C(O)C(SCc1ccccc1)SCc1ccccc1)c1ccccc1 (configuration not stated) | · | i | · | i | · | · | · | ·
O=S(=O)(NCc1ccccc1)c1ccc(Br)s1 | -2.02 | i | i | i | i | · | · | ·
C=CCNc1nc(NCc2ccccc2)c(C#N)c2c1CN(C)CC2 | -6.81* | i | i | i | i | 64.0%* | i | 1.6%*
CCOc1ccc(-c2c(C(=O)N/N=C/C3CC=CCC3)nnn2-c2nonc2N)cc1 (configuration not stated) | -0.12 | i | i | i | i | · | · | ·
COc1ccc(Br)cc1S(=O)(=O)N1CCOCC1 | 0.05 | i | i | i | i | · | · | ·
O=C(Nc1cccc(NC(=O)c2cccs2)c1)c1ccc2c(c1)OCCO2 | -1.78 | i | i | i | i | · | · | ·
CCOCc1cn(CC(=O)c2ccc([N+](=O)[O-])cc2)c(C)nc1=N | 3.15 | i | i | i | i | i | i | i
Cc1nccn1CC(=O)N/N=C/c1cccc(O)c1 | 0.72 | i | i | i | i | · | · | ·
O=C(c1cccc(S(=O)(=O)N2CCc3ccccc3C2)c1)N1CCN(c2ccccc2)CC1 | -0.18 | i | i | i | i | · | · | ·
O=S(=O)(NCc1csc(-c2cccs2)n1)c1ccc(Cl)cc1 | -10.6* | i | i | i | i | i | i | 22.3%*

High-throughput results: PubChem BioAssay, Johns Hopkins Ion Channel Center
